# In the supplement of paper PMC8728848:
# Many of the other results were omitted from the sample, so the strongest signals are more common in it than they were.
# B1: Intelectin 1 (Homo sapiens), Q8WWA0 (protein)
# chain: MNQLSFLLFLIATTRGWSTDEANTYFKEWTCSSSPSLPRSCKEIKDECPSAFDGLYFLRTENGVIYQTFCDMTSGGGGWTLVASVHENDMRGKCTVGDRWSSQQGSKAVYPEGDGNWANYNTFGSAEAATSDDYKNPGYYDIQAKDLGIWHVPNKSPMQHWRNSSLLRYRTDTGFLQTLGHNLFGIYQKYPVKYGEGKCWTDNGPVIPVVYDFGDAQKTASYYSPYGQREFTAGFVQFRVFNNERAANALCAGMRVTGCNTEHHCIGGGGYFPEASPQQCGDFSGFDWSGYGTHVGYSSSREITEAAVLLFYR
# How the values were obtained:
# Experiment in all cases: glycan array binding signal (z-score within array); higher = stronger binding
# Settings in all cases: glycan notation: IUPAC condensed, linker removed
# [1] = target: Fuc(a1-2)Gal
# Method in brief: (§1)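 From the Consortium for Functional Glycomics database, 3228 arrays were curated, keeping only those whose protein sequence was available. Binding is given as a within-array Z-score averaged across arrays sharing a protein sequence and across linkers. Negative Z-scores can be read as non-binding.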
# [2] = target: Fuc(a1-2)Gal(b1-3)GalNAc
# Method in brief: as §1
# [3] = target: Fuc(a1-2)Gal(b1-3)GalNAc(b1-3)Gal(a1-4)Gal(b1-4)Glc
# Method in brief: as §1
# [4] = target: Fuc(a1-2)Gal(b1-3)GlcNAc
# Method in brief: as §1
# [5] = target: Fuc(a1-2)Gal(b1-3)GlcNAc(b1-3)GalNAc
# Method in brief: as §1
# [6] = target: Fuc(a1-2)Gal(b1-3)GlcNAc(b1-3)[Neu5Ac(a2-6)Gal(b1-4)GlcNAc(b1-6)]Gal(b1-4)Glc
# Method in brief: as §1
# [7] = target: Fuc(a1-2)[Gal(a1-3)]Gal(b1-4)[Fuc(a1-3)]GlcNAc(b1-3)GalNAc
# Method in brief: as §1
# [8] = target: Fuc(a1-2)[GalNAc(a1-3)]Gal(b1-3)GlcNAc(b1-2)Man(a1-3)[Fuc(a1-2)[GalNAc(a1-3)]Gal(b1-3)GlcNAc(b1-2)Man(a1-6)]Man(b1-4)GlcNAc(b1-4)[Fuc(a1-6)]GlcNAc
# Method in brief: as §1
# [9] = target: Fuc(a1-2)[GalNAc(a1-3)]Gal(b1-4)GlcNAc(b1-3)Gal(b1-4)GlcNAc
# Method in brief: as §1
# [10] = target: Fuc(a1-3)[Gal(b1-4)]GlcNAc(b1-2)Man(a1-3)[Fuc(a1-3)[Gal(b1-4)]GlcNAc(b1-2)Man(a1-6)]Man(b1-4)GlcNAc(b1-4)[Fuc(a1-6)]GlcNAc
# Method in brief: as §1
# [11] = target: Gal(a1-3)GalNAc
# Method in brief: as §1
# [12] = target: Gal(b1-3)GalNAc(a1-3)[Fuc(a1-2)]Gal(b1-4)Glc
# Method in brief: as §1
# [13] = target: Gal(b1-3)GlcNAc(b1-6)Gal(b1-4)GlcNAc
# Method in brief: as §1
# [14] = target: Gal(b1-3)[Fuc(a1-4)]GlcNAc(b1-3)Gal(b1-4)GlcNAc
# Method in brief: as §1
# [15] = target: Gal(b1-3)[Neu5Ac(b2-6)]GalNAc
# Method in brief: as §1
# [16] = target: Gal(b1-4)GlcNAc(b1-3)Gal(b1-4)Glc
# Method in brief: as §1
# [17] = target: Gal6S(b1-3)GlcNAc6S
# Method in brief: as §1
# [18] = target: Gal6S(b1-4)Glc
# Method in brief: as §1
# [19] = target: GalNAc(b1-3)Gal
# Method in brief: as §1
# [20] = target: GalNAc(b1-3)Gal(a1-6)Gal(b1-4)Glc
# Method in brief: as §1
# [21] = target: GalNAc(b1-3)GalNAc
# Method in brief: as §1
# [22] = target: GalNAc(b1-4)GlcNAc(b1-2)Man(a1-3)[GalNAc(b1-4)GlcNAc(b1-2)Man(a1-6)]Man(b1-4)GlcNAc(b1-4)GlcNAc
# Method in brief: as §1
# [23] = target: Glc(a1-6)Glc(a1-6)Glc
# Method in brief: as §1
# [24] = target: GlcNAc(a1-4)Gal(b1-4)GlcNAc(b1-3)Gal(b1-4)GlcNAc
# Method in brief: as §1
# [25] = target: GlcNAc(a1-4)Gal(b1-4)GlcNAc(b1-3)Gal(b1-4)[Fuc(a1-3)]GlcNAc(b1-3)Gal(b1-4)[Fuc(a1-3)]GlcNAc
# Method in brief: as §1
# [26] = target: GlcNAc(b1-2)Man(a1-3)[GlcNAc(b1-2)Man(a1-6)]Man(b1-4)GlcNAc(b1-4)GlcNAc
# Method in brief: as §1
# [27] = target: GlcNAc(b1-2)[GlcNAc(b1-6)]Man(a1-6)[GlcNAc(b1-2)Man(a1-3)][GlcNAc(b1-4)]Man(b1-4)GlcNAc(b1-4)GlcNAc
# Method in brief: as §1
# [28] = target: Man(a1-2)Man(a1-2)Man(a1-3)Man
# Method in brief: as §1
# [29] = target: Man(a1-2)Man(a1-3)[Man(a1-2)Man(a1-6)]Man(a1-6)[Man(a1-2)Man(a1-2)Man(a1-3)]Man
# Method in brief: as §1
# [30] = target: Man(a1-3)[Man(a1-6)]Man(a1-6)[Man(a1-3)]Man(b1-4)GlcNAc(b1-4)GlcNAc
# Method in brief: as §1
# [31] = target: Neu5Ac(a2-3)Gal(b1-3)GlcNAc(b1-3)Gal(b1-4)GlcNAc
# Method in brief: as §1
# [32] = target: Neu5Ac(a2-3)Gal(b1-3)[Neu5Ac(a2-3)Gal(b1-4)]GlcNAc
# Method in brief: as §1
# [33] = target: Neu5Ac(a2-3)Gal(b1-3)[Neu5Ac(a2-6)]GalNAc
# Method in brief: as §1
# [34] = target: Neu5Ac(a2-3)Gal(b1-4)[Fuc(a1-3)]GlcNAc(b1-3)Gal
# Method in brief: as §1
# [35] = target: Neu5Ac(a2-8)Neu5Ac(a2-3)Gal(b1-4)Glc
# Method in brief: as §1
# [36] = target: Neu5Ac(a2-8)Neu5Ac(a2-3)[Gal(b1-3)GalNAc(b1-4)]Gal(b1-4)Glc
# Method in brief: as §1
# [37] = target: Neu5Gc(a2-6)GalNAc
# Method in brief: as §1
binder,measurement,setting,value
B1,glycan array binding signal (z-score),[1],2.53
same,glycan array binding signal (z-score),[2],-0.327
same,glycan array binding signal (z-score),[3],0.742
same,glycan array binding signal (z-score),[4],0.069
same,glycan array binding signal (z-score),[5],0.22
same,glycan array binding signal (z-score),[6],4.21
same,glycan array binding signal (z-score),[7],-0.244
same,glycan array binding signal (z-score),[8],1.21
same,glycan array binding signal (z-score),[9],-0.387
same,glycan array binding signal (z-score),[10],0.394
same,glycan array binding signal (z-score),[11],-0.41
same,glycan array binding signal (z-score),[12],0.06
same,glycan array binding signal (z-score),[13],0.042
same,glycan array binding signal (z-score),[14],1.33
same,glycan array binding signal (z-score),[15],2.22
same,glycan array binding signal (z-score),[16],0.614
same,glycan array binding signal (z-score),[17],1.05
same,glycan array binding signal (z-score),[18],-0.449
same,glycan array binding signal (z-score),[19],2.09
same,glycan array binding signal (z-score),[20],-0.442
same,glycan array binding signal (z-score),[21],-0.802
same,glycan array binding signal (z-score),[22],0.358
same,glycan array binding signal (z-score),[23],0.027
same,glycan array binding signal (z-score),[24],3.85
same,glycan array binding signal (z-score),[25],3.27
same,glycan array binding signal (z-score),[26],-0.457
same,glycan array binding signal (z-score),[27],0.148
same,glycan array binding signal (z-score),[28],1.53
same,glycan array binding signal (z-score),[29],-0.313
same,glycan array binding signal (z-score),[30],-0.432
same,glycan array binding signal (z-score),[31],0.545
same,glycan array binding signal (z-score),[32],-0.157
same,glycan array binding signal (z-score),[33],-0.094
same,glycan array binding signal (z-score),[34],-0.21
same,glycan array binding signal (z-score),[35],0.12
same,glycan array binding signal (z-score),[36],0.572
same,glycan array binding signal (z-score),[37],0.523
